MITF primary = human MITF inhibition, primary screen; AID 1259374; inhibition, % at 2.6 µM; O75030; 650,000 tested, 0.91% active; AlphaScreen MITF homodimerization, bead proximity signal; in the data active means inhibition above about 50%
GPR151 activ = activators of human GPR151 | 650,000 tested, 1% active | AID 1508602 | activation, % at 11.2 µM | Q8TDV0 | PathHunter beta-arrestin GPR151 cells, luminescence; in the data active means activation above about 4.9%
TEAD-YAP block = TEAD-YAP interaction inhibition; HEK-TIYL cells, TEAD-Gal4/YAP UAS-luciferase luminescence; 640,000 tested, 1.4% active; AID 1259422; inhibition, % at 9.12 µM; in the data active means inhibition above about 32%
FBW7 activator = activators of human E3 ligase FBW7 | AlphaScreen FBW7–phospho-cyclin E peptide binding, activator screen | 650,000 tested, 0.13% active | normalized activity (activation), % at 26.1 µM; in the data active means normalized activity above about 1.9%;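 further: purified mutant Fbw7 with reduced substrate affinity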
Target sequence (Q969H0 whole entry, looked up): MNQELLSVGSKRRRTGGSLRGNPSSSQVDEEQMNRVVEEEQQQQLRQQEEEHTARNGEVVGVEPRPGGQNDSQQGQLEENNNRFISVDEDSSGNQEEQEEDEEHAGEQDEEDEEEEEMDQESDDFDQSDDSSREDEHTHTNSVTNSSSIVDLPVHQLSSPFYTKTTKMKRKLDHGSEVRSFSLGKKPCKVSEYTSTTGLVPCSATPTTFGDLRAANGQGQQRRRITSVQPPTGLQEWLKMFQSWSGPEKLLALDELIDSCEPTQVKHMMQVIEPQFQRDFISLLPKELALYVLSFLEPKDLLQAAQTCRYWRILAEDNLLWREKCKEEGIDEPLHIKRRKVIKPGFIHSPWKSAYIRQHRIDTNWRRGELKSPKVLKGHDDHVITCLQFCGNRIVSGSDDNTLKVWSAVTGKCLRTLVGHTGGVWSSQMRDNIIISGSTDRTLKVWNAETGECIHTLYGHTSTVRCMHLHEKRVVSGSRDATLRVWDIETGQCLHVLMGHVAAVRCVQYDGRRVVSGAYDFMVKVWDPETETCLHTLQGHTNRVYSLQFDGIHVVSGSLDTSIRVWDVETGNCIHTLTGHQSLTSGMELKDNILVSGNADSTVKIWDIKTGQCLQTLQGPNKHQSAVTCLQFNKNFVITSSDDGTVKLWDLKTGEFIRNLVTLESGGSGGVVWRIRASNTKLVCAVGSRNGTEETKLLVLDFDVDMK
Each line names hits and unclear results; the compound was inactive in the other large screens. Most compounds without a hit are left out; they make up all but 3.4% or so of the library.

CC(=O)Nc1ccc(N=Nc2ccc(O)cc2)cc1	TEAD-YAP block 56
O=C(Nc1ccc(S(=O)(=O)N2CCCC2)cc1)C(=O)NC1CCCc2ccccc21 (stereo unspecified)	none
CCOc1ccc(Nc2nc(NCc3ccccc3)c3ccccc3n2)cc1	TEAD-YAP block 33
Cc1nc2cc(-c3nc4ccccc4s3)ccc2n1-c1ccccc1	TEAD-YAP block 59
O=C(Nc1ccc2c(c1)CN(S(=O)(=O)c1cccnc1)CC2)c1ccccc1Cl	TEAD-YAP block 46.0
COc1ccccc1C(NC(C)=O)c1cc([N+](=O)[O-])c2cccnc2c1O (stereo unspecified)	MITF primary 85
CN(C)CCNC(=O)c1ccc2c(c1)CC(c1nc3ncc(-c4ccnc(N)n4)cc3[nH]1)CO2 (stereo unspecified)	MITF primary 72
O=C(Nc1ccncc1)c1ccc(C(=O)c2ccccc2)cc1	TEAD-YAP block 55.3
CCOC(=O)c1c(NC(=O)c2ccco2)sc2c1C(C)CCC2 (stereo unspecified)	none
N#Cc1c(Cl)nsc1N/N=C/c1ccccc1	TEAD-YAP block 41
CCn1c(C2COc3ccc(OC)cc3C2)nc2cc(F)c(-c3ccnc4[nH]ccc34)cc21 (stereo unspecified)	MITF primary 58
COC(=O)CSc1nnc(-c2cccnc2)n1C	FBW7 activator 1.9
Cc1ccc(OCC(=O)Nc2nccs2)cc1C	TEAD-YAP block 75
COc1ccc(C(=O)Nc2ccc(C(=O)N3CCCCC3)cc2)cc1	none
O=C(c1nc2sccn2c1CNCC(c1ccccn1)N1CCOCC1)N1CCCC1 (stereo unspecified)	none
O=C(NCc1ccccc1)c1cccc(Nc2ccncn2)n1	none
COc1ccc(/C=C2/SC(N)=NC2=O)c(OC)c1	none
CCOc1ccc2[nH]c(=O)c(CN(Cc3cccs3)C(=O)CC)cc2c1	TEAD-YAP block 33.3
COc1cccc(-n2cc(-c3cc4ccccc4oc3=O)[nH]c2=S)c1	TEAD-YAP block 95
COCCCn1c(=O)[nH]c2ncc(-c3cccc(F)c3)nc21	none
O=C(/C=C/Nc1ccc(Br)cc1Cl)c1ccco1	TEAD-YAP block 94
O=C(/C=C/c1ccccc1Cl)NCc1ccco1	none
CCOC(=O)c1ccc(NC(=O)c2sc(NC(=O)c3ccc(OC)cc3)c(C(=O)OCC)c2C)cc1	none
Cc1noc(C)c1-c1nc(Nc2ccc(N3CCOCC3)cc2)c2ncn(C3CCCCC3)c2n1	none
COc1ccccc1NC(=O)Cn1cnc2sc(C(=O)N3CCN(c4ccccc4OC)CC3)c(C)c2c1=O	FBW7 activator 2.1
CCN(CC)c1ccc2cc(-c3nc(-c4ccccc4)cs3)c(=O)oc2c1	none
O=C(Nc1ccccc1F)N(Cc1ccco1)Cc1cc2cc3c(cc2[nH]c1=O)OCCO3	none
O=C(Nc1cccc(Cl)c1)c1cc2nc(-c3ccc(Cl)cc3)cc(C(F)(F)F)n2n1	none
CCOc1ccc2nc(N3CCC(N4CCC[C@H]4C(=O)OC)CC3)nc(C)c2c1	none
O=C(O)c1ccc(NC(=O)c2ccc(Oc3ccccc3)cc2)cc1	TEAD-YAP block 39.1
COc1ccc(CC(=O)Nc2cc(-c3cnn(C)c3)ccn2)cc1	TEAD-YAP block 43.4
COc1cc(C(=O)/C=C/Nc2cccc(O)c2)cc(OC)c1OC	TEAD-YAP block 38
O=C1CCC(CCNCc2cccnc2)N1CCc1cccc(Cl)c1 (stereo unspecified)	none
OC[C@@H]1CCCN1c1ccnc2c(-c3ccccc3F)cnn12	TEAD-YAP block 90
COc1cccc(-c2cc3ccc(OC(C)=O)cc3oc2=O)c1	TEAD-YAP block 58
CC1(C)C(=O)OC(c2ccc(Br)cc2)C2(CCCCC2)C1=O (stereo unspecified)	none
Cc1ccc(Nc2nc(-c3ccncc3)cs2)c(C)c1	none
COc1ccc(NC(=O)CNCCN2CCCCC2)cc1	none
CCCCOc1cccc(OCCCN2CCN(C)CC2)c1	none
COc1ccc(CN2CCN(C(=O)c3ccco3)CC2)c(OC)c1OC	none
O=C1c2ccccc2-c2onc3c(N4CCCCCC4)cc(NCCO)c1c23	TEAD-YAP block 36.8
Cc1cc(C)n(-c2cc(N/N=C/c3ccc(O)cc3O)ncn2)n1	TEAD-YAP block 85
O=C(Nc1cccc(C(F)(F)F)c1)c1ccc(Br)c([N+](=O)[O-])c1	none
CCN(CC)c1ccc(Nc2ncnc3ccc(Br)cc23)cc1	none
Cc1c(C#N)c2ccccn2c1C(=O)c1ccc(S(=O)(=O)N(C)C)cc1	none
COc1ccc(C(=O)Nn2c(SCc3ccc([N+](=O)[O-])cc3)nc3ccccc3c2=O)cc1	TEAD-YAP block 49
Nc1nc(CC23CC4CC(CC(C4)C2)C3)cs1	none
COc1cccc(CN(CCN(C)C)C(=O)c2cnc3ccc(-c4cn[nH]c4)cn23)c1	TEAD-YAP block 45
CCCCNC1CCN(c2nc(C)c3cc(C)ccc3n2)CC1	none
CCc1ccccc1NC(=O)c1ccc(NCc2ccc(OC)cc2)c([N+](=O)[O-])c1	TEAD-YAP block 57
C#CCCC[C@@H](O)CCCCCCCCCCC(=O)O	none (no result: TEAD-YAP block, FBW7 activator)
Cc1ccc2nc(-c3ccccc3)nc(-c3ccc([N+](=O)[O-])cc3)c2c1	none
COCCCNC(=S)NNC(=O)CC(c1ccccc1)c1ccccc1	none
Cc1ccc(-c2ncn(-c3ccc(Nc4ncc5cccc(-c6ccc(C)nc6)c5n4)cc3)n2)cn1	FBW7 activator 2.3
Cc1ccc(CNc2oc(-c3ccc([N+](=O)[O-])cc3)nc2C#N)cc1	none
Cc1cc(/C=C2/C(=N)N3C=CSC3=NC2=O)c(C)n1-c1ccccc1	TEAD-YAP block 88
O=[N+]([O-])c1ccc2nc3c(c(-c4ccccc4)c2c1)CNCC3	none
COc1ccc(C(=O)Nn2c(SCC(=O)c3ccccc3)nc3ccccc3c2=O)cc1	TEAD-YAP block 70
COc1cccc(C(=O)Nc2ccc3nc(N4CCN(c5ncccn5)CC4)cc(C)c3c2)c1OC	TEAD-YAP block 43
CCC(C)NC(=O)c1c[nH]c2ccc(S(=O)(=O)N(C)c3ccc(Cl)cc3)cc2c1=O (stereo unspecified)	none
CC(=O)Nc1cccc(-c2cnc3c(NCC4CC4)nccn23)c1	TEAD-YAP block 80
COc1ccc(C(=O)/C=C/c2cn(CC(O)CN3CCN(C)CC3)c3ccccc23)cc1 (stereo unspecified)	none
O=C(Cc1ccccc1)Nc1cc(C(F)(F)F)ccc1F	none
Cc1ccccc1NC(=O)NC1(C(F)(F)F)Oc2ccc(Cl)cc2O1 (stereo unspecified)	none
C/C(N)=C(/C#N)C(=O)CSc1ccc(C)c(C)c1	TEAD-YAP block 36
NC(=O)c1ccc(-c2cc(C(=O)NCCc3ccc(O)cc3)ccn2)cc1	none
CC1=CC(C)(C)N(S(=O)(=O)c2ccc(C)cc2)c2c(C)cc(C)cc21	TEAD-YAP block 36
c1ccc(CNc2nc(Nc3cccnc3)nc3c2ncn3-c2ccsc2)cc1	none

Bioassay records deposited in PubChem BioAssay by The Scripps Research Institute Molecular Screening Center.
